Structures are written as SMILES. About 4,300 (3.1%) of roughly 140,000 compounds were called active. Not shown: some 21% with an inconclusive outcome. The sample holds actives, similar compounds and a random draw of the others, so the mix is not that of the screen. A number with no mark means an inactive call.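 How the source made its calls: active means readout at or below -70, meaning at least 70% loss of cells showing the perinucleolar compartment, a nuclear body marking cancer cells; inconclusive means readout between -30 and a set limit; inactive means the rest.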

A short description of the experiment: High Content Assay for Compounds that inhibit the Assembly of the Perinucleolar Compartment.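 Further: plate controls were DMSO wells for no effect and camptothecin positive control wells for full effect.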 The conditions noted are these: PC3M PTB-GFP, PNC prevalence imaging, 16 h; at 10 µM; active compounds read low. In short, it runs like this: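 Read-out is percentage of cells bearing a perinucleolar compartment, from automated 20x imaging of fixed, Hoechst-stained PC3M PTB-GFP cells. Cells were seeded 4 h, then exposed 16 h to compound (23 nl of library stock) in duplicate plates.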
With `CS(=O)(=O)N(CC(=O)N1CCN(Cc2ccc3c(c2)OCO3)CC1)c1ccc2c(c1)OCO2`, the activity change (PNC), negative = inhibition was -4.43%.
Next, `O=C(NC1CC1)c1ccc2c(c1)NC(=O)c1ccccc1S2`: 14.7%; `N#Cc1cccc(NC(=O)COC(=O)c2ccccc2C(=O)c2ccc(Cl)c([N+](=O)[O-])c2)c1`: -102% (active); `Cc1nc(SCc2ccc(F)cc2)c([N+](=O)[O-])[nH]1`: 17.5%.
In the case of `CC(=O)c1c(O)cc2n(c1=O)-c1ccc(Cl)cc1C2(C)C`, the activity change (PNC), negative = inhibition was -2.74%.
To `Cc1nc2scc(-c3cccs3)c2c(=O)n1N` belongs 38.3%; to `COc1ccc(-c2ccc(Nc3ccc(S(=O)(=O)N4CCCC4)cc3)nn2)cc1OC`, 7.04%; to `Cc1ccc(N(CC(=O)Nc2cccc(N(C)S(C)(=O)=O)c2)S(C)(=O)=O)cc1`, 24.2%.
On to `Cc1cccc(NC(=O)c2sc(-c3ccccc3)nc2-c2ccc([N+](=O)[O-])cc2)c1`, for which the activity change (PNC), negative = inhibition was -100% (active).
For `O=C(CSc1nc(-c2ccccc2)cs1)Nc1cccc([N+](=O)[O-])c1`, the activity change (PNC), negative = inhibition was 126%.
To `FC(F)(F)c1cccc(-c2cc3ccccc3nc2N2CCCC2)c1` belongs -94.9% (active); to `Cc1ccc(CNC(=O)C2CC(c3ccccc3[N+](=O)[O-])=NO2)o1` (configuration not stated), -9.83%; to `Cc1ccc(S/C(=N\S(=O)(=O)c2ccc(Cl)cc2)c2ccccc2)cc1`, -26.8%.
In the case of `COC(=O)C1=C(C)N(c2ccc(Br)cc2)C(=O)/C1=C\c1ccco1`, the activity change (PNC), negative = inhibition was -80.8% (active).
In the case of `O=C(CCc1nc2ccccc2c(=O)[nH]1)OCC(=O)c1cccc(Cl)c1`, the activity change (PNC), negative = inhibition is 9.28%.
Take `O=C(Nc1ccc2c(c1)OCO2)c1ccc(N2C(=O)c3ccccc3C2=O)cc1`: the activity change (PNC), negative = inhibition is -11%.
With `COc1cc2c(cc1OC)C(=O)NCC(C)(C)O2`, the activity change (PNC), negative = inhibition is 47.7%.
To `Cc1scc(C(=O)NNC(=S)NCC(C)C)c1C` belongs -6.46%; to `O=c1c2ccccc2c(-c2ccc(F)cc2)nn1-c1ccc(C(F)(F)F)cc1`, -1%; to `O=C(CSc1nc(-c2ccco2)cc(C(F)(F)F)n1)N1CCc2ccccc2C1`, -123% (active).
`O=C(Cc1cc(=O)[nH][nH]1)N/N=C/c1ccccc1[N+](=O)[O-]`: the activity change (PNC), negative = inhibition is -21.2%.
`COc1ccc(C(=O)Nc2ccc(S(=O)(=O)Nc3onc(C)c3C)cc2)cc1OC`: the activity change (PNC), negative = inhibition was 85.8%.
Turning to `Cc1cccc(NC(=O)/C=C/c2ccc3c(c2)OCO3)n1`, the activity change (PNC), negative = inhibition is 46%.
Next, `Cc1noc(NS(=O)(=O)c2ccc(NC(=O)C34CCC(CC3)C4)cc2)c1C`: -120% (active).
With `N#Cc1ccccc1Sc1ccccc1C(=O)OCC(=O)NC1CCCCC1`, the activity change (PNC), negative = inhibition is 33.1%.
`O=C(NCCCO)/C(=C\C=C\c1ccccc1)NC(=O)c1ccccc1Cl`: the activity change (PNC), negative = inhibition was 26.4%.
Next, `O=S(=O)(/N=C(/Nc1ccccn1)c1ccccc1)c1ccc(Cl)cc1`: -25.2%; `COc1ccc2c(-c3ccccc3)cc(SCC(=O)N(C)C3CCS(=O)(=O)C3)nc2c1` (configuration not stated): 46.3%; `Cc1ccc(OCCOCCOc2ccc(Br)cc2/C=N\NC(=O)c2ccncc2)cc1`: -9.62%.
To `CCC(C)(C(=O)Nc1ccccc1C)N(C(=O)CNC(C)=O)c1ccc(C)cc1` (configuration not stated) belongs -15.4%.
For `CCOC(=O)c1nc(Nc2ccc(C(=O)OC)cc2)c2ccccc2n1`, the activity change (PNC), negative = inhibition was -9.55%.
With `CC(=O)c1ccc(OCCN2CCOCC2)cc1`, the activity change (PNC), negative = inhibition is 20.1%.
Next, `C=CCN(c1ccc(C(=O)Nc2cc(C)cc(C)c2)cc1)S(C)(=O)=O`: 0%; `Cc1ccccc1NC(=S)N(CCCN1CCOCC1)Cc1cccs1`: 27.2%.
To `O=C(CN1CCN(c2ncc(C(F)(F)F)cc2Cl)CC1)Nc1ccc2c(c1)OCO2` belongs -86.4% (active).
As to `COc1ccc(N2C(=O)CC(N3CCC(C(N)=O)CC3)C2=O)cc1` (configuration not stated), the activity change (PNC), negative = inhibition was 19.9%.
In the case of `COc1cc(/C=C2\SC(=S)N(Nc3ncc(C(F)(F)F)cc3Cl)C2=O)cc(OC)c1OC`, the activity change (PNC), negative = inhibition is 7.84%.
On to `COc1cccc2c(C)c(C(=O)O)[nH]c12`, for which the activity change (PNC), negative = inhibition is -100% (active).
`C=CCn1c(SCC(=O)NC23CC4CC(CC(C4)C2)C3)nc(O)cc1=O`: the activity change (PNC), negative = inhibition was -100% (active).
Regarding `O=C(NN1C(=O)C2C3C=CC(O3)C2C1=O)c1ccncc1` (configuration not stated), the activity change (PNC), negative = inhibition is 36%.
As to `CCCC(=O)C1CCN(Cc2ccccc2)CC1`, the activity change (PNC), negative = inhibition is -25.7%.
For the compound `Cc1csc(=NC(=O)c2ccccc2)n1CCO`, the activity change (PNC), negative = inhibition was -9.41%.
Turning to `CCOC(=O)c1sc(NC(=O)c2cc(S(=O)(=O)N3CCOCC3)ccc2C)nc1C`, the activity change (PNC), negative = inhibition is -23.4%.
Consider `O=C(Nc1ccccc1F)c1ccccc1-c1ccc(C(F)(F)F)cc1`, for which the activity change (PNC), negative = inhibition is 16.7%.
In the case of `CCCc1nc2c([nH]1)C(c1cccnc1)C(C#N)=C(N)O2` (configuration not stated), the activity change (PNC), negative = inhibition is 7.34%.
To `CCOC(=O)Nc1sc(C(=O)N(C)C)c(C)c1C(=O)OCC` belongs 10.4%.
Next, `CCCOc1ccccc1C1CC(=O)Nc2cc3c(cc21)OCO3` (configuration not stated): -92% (active); `Cc1cc(C)cc(NC(=S)NCCCN2CCOCC2)c1`: 26.5%; `CCS(=O)(=O)N1Cc2ccccc2CC1C(=O)Nc1nc2ccc(F)cc2s1` (configuration not stated): 48.1%.
Next, `CC(=O)Nc1ccc(S(=O)(=O)N2CCN(c3ccc([N+](=O)[O-])c(NCCN4CCOCC4)c3)CC2)cc1`: -13.1%; `Cc1cc(C)n(-c2cc(Oc3ccccc3)ncn2)n1`: 61.7%; `CN1CCN(c2ccc(S(=O)(=O)N3CCCCC3)cc2NC(=O)Cc2ccccc2F)CC1`: 41.3%.
For the compound `CCN1CCN(C(=O)C2(NC(=O)Nc3cccc(F)c3)CCCCC2)CC1`, the activity change (PNC), negative = inhibition is -83.6% (active).
`COc1ccc(NC(=O)CN(Cc2ccccc2)S(C)(=O)=O)cc1OC`: the activity change (PNC), negative = inhibition was -0.222%.
For `CCOC(=O)c1c(NC(=O)c2ccc(Br)o2)sc2c1CCCC2`, the activity change (PNC), negative = inhibition is 2.82%.
In the case of `COc1cccc(/C=N/NC(=O)CNC(=O)c2ccc(S(=O)(=O)N3CCOCC3)cc2)c1OC`, the activity change (PNC), negative = inhibition was 69.9%.
With `COc1ccc2nc(NC(=O)[C@@H]3CCCN3C(=O)c3cccs3)sc2c1`, the activity change (PNC), negative = inhibition was 34.3%.
To `Nc1nc(SCC(=O)NN(c2ccccc2)c2ccccc2)n[nH]1` belongs 8.76%.
Next, `COc1ccccc1-c1nnc(NC(=O)c2ccc3ncsc3c2)o1`: -121% (active); `Cc1cc(C(=O)OCC(=O)Nc2nnc(C(C)C)s2)c2ccccc2n1`: 3.82%.
Next, `COc1ccc(C(=O)Nc2ccc3c(c2)OCO3)cc1OC`: 5.14%; `Cc1onc(-c2ccccc2Cl)c1C(=O)NCCn1ccc2ccccc21`: -12.7%; `Cc1nc(CNS(=O)(=O)c2ccc(Oc3ccccc3)cc2)cs1`: -83.2% (active).
For `COC(=O)c1ccccc1NC(=O)CSc1ccccn1`, the activity change (PNC), negative = inhibition was 6.08%.
Next, `Cc1cc(OCCN2CCCC2)ccc1C(C)C`: -100% (active).
To `CC1CCCN(CCOCCOc2ccccc2-c2ccccc2)C1` (configuration not stated) belongs 40%.
Regarding `COc1cc(C(=O)Nc2oc(-c3ccccc3)c(-c3ccccc3)c2C#N)cc(OC)c1OC`, the activity change (PNC), negative = inhibition is -87.4% (active).
To `C=CCNC(=O)c1ccccc1NC(=O)c1ccc(Cl)c(S(=O)(=O)Nc2cccc(C)c2C)c1` belongs -8.83%.
For the compound `COc1ccccc1Nc1ncc(C(C)=O)c(C)n1`, the activity change (PNC), negative = inhibition was 9.62%.
Take `O=C(O)CC(c1ccccc1)n1cnnn1` (configuration not stated): the activity change (PNC), negative = inhibition is 2.72%.
In the case of `CCCCC(=O)Nc1ccc(C(=O)NCCCn2ccnc2)cc1`, the activity change (PNC), negative = inhibition was 40.1%.
With `CCCCOC(=O)Nc1nccs1`, the activity change (PNC), negative = inhibition is 243%.
Consider `COc1cc2c(cc1OC)C(Nc1ccc(S(N)(=O)=O)cc1)=NC(C)(C)C2`, for which the activity change (PNC), negative = inhibition is -18.6%.
`Cc1nnc(NC(=O)/C=C/c2ccco2)s1`: the activity change (PNC), negative = inhibition is -22.5%.
Take `O=C(Cc1ccccc1)NNS(=O)(=O)c1ccc([N+](=O)[O-])cc1`: the activity change (PNC), negative = inhibition is 3.03%.
In the case of `Cc1ccc2c(Cl)c(C(=O)NCCCn3ccnc3)sc2c1`, the activity change (PNC), negative = inhibition is -3.58%.
For the compound `CCO/N=C(/C)c1c(O)cc(-c2ccccc2)n(-c2ccccc2)c1=O`, the activity change (PNC), negative = inhibition was 36.7%.
For `CC1=C[C@H]2Cc3cc(C)cc(C)c3S(=O)(=O)[C@@H]2C=C1`, the activity change (PNC), negative = inhibition is 28.1%.
With `CCCCOc1ccc(Cl)cc1CSc1nncn1N`, the activity change (PNC), negative = inhibition was -89.7% (active).
Next, `Cc1ccc(C)c(NC(=O)CCC(=O)NNC(=O)c2cccs2)c1`: 30.9%; `COc1ccccc1N1CCN(C(=O)c2ccc(S(=O)(=O)N3CCCCC3)cc2)CC1`: 48.1%; `N#C/C(=C/c1ccc(N2CCOCC2)o1)C(=O)N1CCOCC1`: 61.9%.
Consider `Cc1ccc(SCC(=O)Nc2ncc(C)s2)cc1`, for which the activity change (PNC), negative = inhibition was 34.4%.
As for `COCc1[nH]nc2c1C(C1C=CCCC1)C(C#N)=C(N)O2` (configuration not stated), the activity change (PNC), negative = inhibition was -107% (active).
For `COc1ccc(NC(=O)c2nc(-n3nc(C)cc3C)ccc2Cl)cc1Cl`, the activity change (PNC), negative = inhibition was -28.2%.
With `Cc1ccnc(N2CCCC(C(=O)Nc3cc(F)ccc3C)C2)n1` (configuration not stated), the activity change (PNC), negative = inhibition was -22.4%.
Consider `CCCCn1c(O)c(N=NC(=O)Cn2c(C(F)(F)F)nc3ccccc32)c2ccccc21`, for which the activity change (PNC), negative = inhibition is -20%.
Take `CC(NC(=O)Nc1ccccc1)c1ccccc1` (configuration not stated): the activity change (PNC), negative = inhibition was -11.3%.
`CC(NC(=O)C(=O)NN=C1CCC(C(C)(C)C)CC1)c1ccccc1` (configuration not stated): the activity change (PNC), negative = inhibition was -5.42%.
For `Cc1nn(-c2ccccc2)c(Cl)c1/C=C/C(=O)c1ccc(O)cc1`, the activity change (PNC), negative = inhibition is -91.6% (active).
On to `CCOc1cccc(NC(=O)CC#N)c1`, for which the activity change (PNC), negative = inhibition is -1.74%.
For the compound `O=C(Nc1cccc(Cl)c1)Nc1ccccc1NS(=O)(=O)c1cccs1`, the activity change (PNC), negative = inhibition is -1.43%.

For the origin of these results see PubChem BioAssay AID2417 (National Center for Advancing Translational Sciences (NCATS), 2010).
